Measurements published in PubChem BioAssay (Tox21).
Where “and” joins values, the source holds several entries; their conditions need not be identical. Equal values may be shown once. Records with an inconclusive call do not appear. Where a structure was tested more than once in an assay, its records may differ in their call. Calls of active or inactive are those of the source. Calls follow the shape of the dose curve; as a rule, active = well fitted curve in the direction sought with a large enough effect in the repeat runs; inconclusive = weak or mixed curves; inactive = no such curve, though single readings can be large; an effect the other way counts as inactive or inconclusive.

How the values were obtained:
[1] = Caspase-3/7 induction in CHO-K1 cells by small molecules, qHTS cell viability counter screen (AID 1346979); also: nearly all actives have a fitted effect of over 35% in size; also: potency is read from the fitted curve at half-maximal effect
Method in brief: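 Viability readout by fluorescence (CellTiter-Fluor) on wild-type CHO-K1 cells exposed for 16hr at 37C and 5% CO2 to compounds delivered in DMSO; reagent incubated 1hr before reading.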

[2] = Caspase-3/7 induction in CHO-K1 cells by small molecules, qHTS assay (AID 1346980); also: nearly all actives have a fitted effect of over 15% in size
Method in brief: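 Wild-type CHO-K1 cells exposed to compounds for 17hr at 37 C, 5% CO2. Caspase-3/7 activity then measured by Caspase-Glo 3/7 luminescence after 30min at room temperature.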

[3] = Caspase-3/7 induction in HepG2 cells by small molecules, qHTS cell viability counter screen (AID 1346981); also: nearly all actives have a fitted effect of over 30% in size; also: potency is read from the fitted curve at half-maximal effect
Method in brief: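 Fluorescence read-out of live-cell protease activity (CellTiter-Fluor) after 1 hr with reagent. This was measured in the same wells as the caspase-3/7 luminescence, on HepG2 cells exposed to DMSO-dissolved compounds for 16 hr at 37 C.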

[4] = target: Nuclear receptor subfamily 1 group I member 2 (Homo sapiens) (UniProt O75469); assay: Human pregnane X receptor (PXR) small molecule agonists, qHTS assay (AID 1346982); also: nearly all actives have a fitted effect of over 35% in size; also: potency is read from the fitted curve at half-maximal effect
Nuclear receptor subfamily 1 group I member 2 (Homo sapiens), sequence (O75469 whole entry, looked up): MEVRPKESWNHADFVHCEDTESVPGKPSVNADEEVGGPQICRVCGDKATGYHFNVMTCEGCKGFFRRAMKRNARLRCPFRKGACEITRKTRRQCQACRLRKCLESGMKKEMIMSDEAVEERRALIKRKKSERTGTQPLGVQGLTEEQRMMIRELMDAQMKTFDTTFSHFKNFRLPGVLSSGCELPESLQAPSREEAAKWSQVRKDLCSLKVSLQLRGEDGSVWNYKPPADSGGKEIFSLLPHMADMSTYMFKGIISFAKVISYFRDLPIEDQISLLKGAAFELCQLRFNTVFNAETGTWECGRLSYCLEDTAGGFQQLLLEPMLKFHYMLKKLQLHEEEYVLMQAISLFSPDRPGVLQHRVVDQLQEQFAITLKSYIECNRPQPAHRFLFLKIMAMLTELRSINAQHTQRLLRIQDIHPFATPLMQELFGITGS
Method in brief: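 HepG2 PXR-Luc reporter line, 5% charcoal-stripped FBS; 5 hr pre-incubation, compound (DMSO) 24 hr at 37 C/5% CO2; ONE-Glo 30 min RT; luminescence read-out.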

[5] = target: Cytochrome P450 2D6 (Homo sapiens) (UniProt P10635); assay: Cytochrome P450 Family 2 Subfamily D Member 6 (CYP2D6) small molecule antagonists: luciferase reporter qHTS assay (AID 1671196); also: nearly all actives have a fitted effect of over 50% in size; also: potency is read from the fitted curve at half-maximal effect
Cytochrome P450 2D6 (Homo sapiens), sequence (P10635 whole entry, looked up): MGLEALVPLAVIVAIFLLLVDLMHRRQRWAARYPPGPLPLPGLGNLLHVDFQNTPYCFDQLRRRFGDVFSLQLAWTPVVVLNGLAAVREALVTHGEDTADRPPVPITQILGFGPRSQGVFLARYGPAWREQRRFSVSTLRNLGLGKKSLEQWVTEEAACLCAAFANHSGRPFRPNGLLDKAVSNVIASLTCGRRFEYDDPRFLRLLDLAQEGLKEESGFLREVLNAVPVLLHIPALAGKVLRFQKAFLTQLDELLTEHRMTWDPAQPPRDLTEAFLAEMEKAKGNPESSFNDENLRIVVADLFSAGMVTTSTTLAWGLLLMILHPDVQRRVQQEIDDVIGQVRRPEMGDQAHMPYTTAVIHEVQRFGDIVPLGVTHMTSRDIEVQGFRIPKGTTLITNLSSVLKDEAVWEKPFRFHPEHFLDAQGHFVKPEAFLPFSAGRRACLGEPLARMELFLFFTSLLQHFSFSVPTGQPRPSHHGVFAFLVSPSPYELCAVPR
Method in brief: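 Luminogenic proluciferin substrate, CYP2D6 enzyme; 10 min RT preincubation with compound, NADPH regeneration system added, 1 h RT. Stop/detection reagent, 20 min RT, luminescence read (RLU). Signal proportional to CYP activity.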

[6] = target: Cytochrome P450 2C19 (Homo sapiens) (UniProt P33261); assay: Cytochrome P450 Family 2 Subfamily C Member 19 (CYP2C19) small molecule antagonists: luciferase reporter qHTS assay (AID 1671197); also: nearly all actives have a fitted effect of over 65% in size; also: potency is read from the fitted curve at half-maximal effect
Cytochrome P450 2C19 (Homo sapiens), sequence (P33261 whole entry, looked up): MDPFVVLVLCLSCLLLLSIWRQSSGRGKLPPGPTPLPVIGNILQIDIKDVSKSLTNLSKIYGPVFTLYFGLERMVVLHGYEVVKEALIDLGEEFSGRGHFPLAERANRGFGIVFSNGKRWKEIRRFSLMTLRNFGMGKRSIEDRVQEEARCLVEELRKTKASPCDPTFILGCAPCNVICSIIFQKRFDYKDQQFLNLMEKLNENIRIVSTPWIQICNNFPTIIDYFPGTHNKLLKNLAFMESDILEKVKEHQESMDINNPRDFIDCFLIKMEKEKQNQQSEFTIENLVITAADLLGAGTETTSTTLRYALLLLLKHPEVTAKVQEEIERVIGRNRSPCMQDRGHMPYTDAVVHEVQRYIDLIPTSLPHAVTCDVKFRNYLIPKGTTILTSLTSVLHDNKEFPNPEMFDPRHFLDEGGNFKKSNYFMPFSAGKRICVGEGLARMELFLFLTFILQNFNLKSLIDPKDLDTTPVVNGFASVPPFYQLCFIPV
Method in brief: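 First, compounds are pinned into enzyme-substrate mix and held 10 min at room temperature. Second, NADPH regeneration solution is added and plates incubate 1 h at 37C. Third, detection reagent is added and luminescence read after 20 min.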

[7] = target: Cytochrome P450 2C9 (Homo sapiens) (UniProt P11712); assay: Cytochrome P450 Family 2 Subfamily C Member 9 (CYP2C9) small molecule antagonists: luciferase reporter qHTS assay (AID 1671198); also: nearly all actives have a fitted effect of over 50% in size; also: potency is read from the fitted curve at half-maximal effect
Cytochrome P450 2C9 (Homo sapiens), sequence (P11712 whole entry, looked up): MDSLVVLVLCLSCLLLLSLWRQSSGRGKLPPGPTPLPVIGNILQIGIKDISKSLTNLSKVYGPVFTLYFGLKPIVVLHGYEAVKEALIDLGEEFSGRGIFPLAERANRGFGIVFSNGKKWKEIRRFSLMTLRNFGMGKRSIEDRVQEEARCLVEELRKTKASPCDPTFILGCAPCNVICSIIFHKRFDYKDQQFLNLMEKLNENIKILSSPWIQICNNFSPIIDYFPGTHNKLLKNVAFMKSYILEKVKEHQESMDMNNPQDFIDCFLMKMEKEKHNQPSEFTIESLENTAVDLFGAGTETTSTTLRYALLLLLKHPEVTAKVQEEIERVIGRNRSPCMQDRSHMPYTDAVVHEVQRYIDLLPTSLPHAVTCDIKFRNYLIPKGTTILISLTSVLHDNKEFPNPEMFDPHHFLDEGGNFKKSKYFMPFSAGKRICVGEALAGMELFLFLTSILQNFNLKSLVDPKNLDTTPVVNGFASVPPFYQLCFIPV
Method in brief: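 P450-Glo proluciferin substrate with CYP2C9 enzyme; 10 min RT preincubation, then NADPH regeneration 1 h at 37C; luciferin detection reagent 20 min RT, luminescence in relative luminescence units.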

Measured: Potency

CCO[Si](OCC)(OCC)OCC
inactive: all assays above

CC(=O)Oc1cc2c(s1)CCN(C(C(=O)C1CC1)c1ccccc1F)C2 (stereo unspecified)
inactive: [1] | [2] | [3]
active: [4] 26.6 µM | [5] 8.71 µM | [6] 6.92 µM | [7] 13.8 µM

O=S(=O)(O)c1ccc(Nc2nc(Nc3ccc(/C=C/c4ccc(Nc5nc(Nc6ccc(S(=O)(=O)O)cc6)nc(N(CCO)CCO)n5)cc4S(=O)(=O)O)c(S(=O)(=O)O)c3)nc(N(CCO)CCO)n2)cc1
inactive: all assays above

Cc1cc(-c2ccc(N=Nc3cc(S(=O)(=O)O)c4ccccc4c3N)c(C)c2)ccc1N=Nc1cc(S(=O)(=O)O)c2ccccc2c1N
active: [1] 54.8 µM | [4] 19.4 µM | [5] 2.26 µM
inactive: all other assays above

O=C(O)c1cc(O)c2ccccc2c1O
active: [1] 6.11 µM | [3] 9.69 µM | [4] 1.93 µM | [5] 35.6 µM | [6] 7.1 µM | [7] 15.9 µM
inactive: [2]

CCOC(=O)NNc1ccc(N(CC)CC(C)O)nn1 (stereo unspecified)
not listed: [6]
inactive: all other assays above

Fc1ccc(C(c2ccc(F)cc2)N2CCNCC2)cc1
active: [5] 2.19 µM
inactive: all other assays above

Cc1c(C)c2c(c(C)c1O)CC[C@@](C)(CCC[C@H](C)CCC[C@H](C)CCCC(C)C)O2
not listed: [6]
inactive: all other assays above

O=C(O)Cc1ccc2c(c1)C(=O)c1ccccc1CO2
inactive: all assays above

CCCCC(CC)COC(=O)CCCCC(=O)OCc1ccccc1 (stereo unspecified)
active: [6] 35.6 µM | [7] 15.9 µM
inactive: all other assays above

C=Cc1cccc(C)c1
39.5 µM (active) and inactive: [5]
60.5 µM (active) and inactive: [1]
inactive: all other assays above

CC(=O)c1ccc(C(C)=O)cc1
active: [6] 64.8 µM
inactive: all other assays above

O=C(O)c1ccc2cc(C(=O)O)ccc2c1
active: [6] 32 µM
inactive: all other assays above

Cc1c(N)cccc1C(F)(F)F
inactive: all assays above

O=[N+]([O-])c1cccc(C(F)(F)F)c1
inactive: all assays above

O=C(O)c1cccc(C(F)(F)F)c1
active: [7] 79.6 µM
inactive: all other assays above

c1ccsc1
inactive: all assays above

CCN(CCN)c1cccc(C)c1
active: [4] 61.7 µM and 61.1 µM | [5] 2.54 µM and 10 µM | [6] 7.17 µM and 35.6 µM | [7] 40.3 µM and 56.4 µM
inactive: [1] | [2] | [3]

CC(C)CCOC(=O)/C=C/c1ccccc1
active: [6] 63.5 µM | [7] 40.1 µM
inactive: all other assays above

CCC(=O)OC(=O)CC
not listed: [5]
inactive: all other assays above

CCCCOC(=O)CC
not listed: [6]
inactive: all other assays above

CCCNCCC
not listed: [5]
inactive: all other assays above

CC(=O)OCC=C(C)C
not listed: [5]
inactive: all other assays above

CCCCCCCCCCCC(=O)OCC(C)OC(=O)CCCCC(=O)O (stereo unspecified)
active: [7] 7.76 µM
not listed: [5]
inactive: all other assays above
